# Several values for one entry are separate records, joined by “and”; a condition that tells them apart may be missing. Equal entries are not always repeated. This is part of a sample that, as a whole, favours compounds with a hit. Of some 83,000 tested, about 20% had one in any assay.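 Single-concentration screen, 48 h exposure, 96-well plates. Endpoint: percent growth. Below 10 = active.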 Activity calls are given as the source filed them.
# Assays:
# Assay in all cases: NCI-60 one-dose screen, 48 h (100 = growth as untreated, 0 = no growth, -100 = all killed)
# SR leukemia = details: 10 µM unless noted
# RPMI-8226 leukemia = test system: RPMI-8226 leukemia
# OVCAR-8 ovarian = test system: OVCAR-8 ovarian
# OVCAR-5 ovarian = test system: OVCAR-5 ovarian
# OVCAR-4 ovarian = test system: OVCAR-4 ovarian
# SK-OV-3 ovarian = test system: SK-OV-3 ovarian
# IGROV1 ovarian = test system: IGROV1 ovarian
# OVCAR-3 ovarian = test system: OVCAR-3 ovarian
# HS 578T breast = test system: HS 578T breast
# NCI/ADR-RES ovarian = test system: NCI/ADR-RES ovarian
# T-47D breast = test system: T-47D breast
# BT-549 breast = test system: BT-549 breast
# MDA-MB-435 melanoma = test system: MDA-MB-435 melanoma
# SW-620 colon = test system: SW-620 colon
# MCF7 breast = test system: MCF7 breast
# HCT-116 colon = test system: HCT-116 colon
# HCC-2998 colon = test system: HCC-2998 colon
# KM12 colon = details: 10 µM unless noted
smiles,measurement,setting,value
Cn1c2ccccc2c2nnc(N/N=C/c3ccccn3)nc21,growth,SR leukemia,8.61% (active)
same,growth,RPMI-8226 leukemia; 10 µM unless noted,-14.2% (active)
same,growth,OVCAR-8 ovarian; 10 µM unless noted,23.9% (inactive)
same,growth,OVCAR-5 ovarian; 10 µM unless noted,40.6% (inactive)
same,growth,OVCAR-4 ovarian; 10 µM unless noted,24.4% (inactive)
same,growth,SK-OV-3 ovarian; 10 µM unless noted,-11.1% (active)
same,growth,IGROV1 ovarian; 10 µM unless noted,4.97% (active)
same,growth,OVCAR-3 ovarian; 10 µM unless noted,23.5% (inactive)
same,growth,HS 578T breast; 10 µM unless noted,53.7% (inactive)
same,growth,NCI/ADR-RES ovarian; 10 µM unless noted,6.51% (active)
same,growth,T-47D breast; 10 µM unless noted,19.2% (inactive)
same,growth,BT-549 breast; 10 µM unless noted,-24.2% (active)
same,growth,MDA-MB-435 melanoma; 10 µM unless noted,19.1% (inactive)
same,growth,SW-620 colon; 10 µM unless noted,31.3% (inactive)
same,growth,MCF7 breast; 10 µM,13.3% (inactive)
same,growth,HCT-116 colon; 10 µM unless noted,14.4% (inactive)
same,growth,HCC-2998 colon; 10 µM unless noted,34.5% (inactive)
same,growth,KM12 colon,23% (inactive)
CN(C)C(=O)c1ccc(SC(=S)NCc2ccccc2)cc1,growth,SR leukemia,-36.6% [100 µM] (active)
same,growth,RPMI-8226 leukemia; 10 µM,107% (inactive)
same,growth,RPMI-8226 leukemia; 100 µM,-27.3% (active)
same,growth,OVCAR-8 ovarian; 10 µM,106% (inactive)
same,growth,OVCAR-8 ovarian; 100 µM,-6.08% (active)
same,growth,OVCAR-5 ovarian; 10 µM,113% (inactive)
same,growth,OVCAR-5 ovarian; 100 µM,20.1% (inactive)
same,growth,OVCAR-4 ovarian; 10 µM,113% (inactive)
same,growth,OVCAR-4 ovarian; 100 µM,43.8% (inactive)
same,growth,SK-OV-3 ovarian; 10 µM,108% (inactive)
same,growth,SK-OV-3 ovarian; 100 µM,108% (inactive)
same,growth,IGROV1 ovarian; 10 µM,116% (inactive)
same,growth,IGROV1 ovarian; 100 µM,-28.3% (active)
same,growth,HS 578T breast; 10 µM,116% (inactive)
same,growth,HS 578T breast; 100 µM,45.7% (inactive)
same,growth,NCI/ADR-RES ovarian; 10 µM,111% (inactive)
same,growth,NCI/ADR-RES ovarian; 100 µM,2.6% (active)
same,growth,T-47D breast; 10 µM,90% (inactive)
same,growth,T-47D breast; 100 µM,13.4% (inactive)
same,growth,BT-549 breast; 10 µM,114% (inactive)
same,growth,BT-549 breast; 100 µM,-79.3% (active)
same,growth,MDA-MB-435 melanoma; 10 µM,97.4% (inactive)
same,growth,MDA-MB-435 melanoma; 100 µM,4.45% (active)
same,growth,SW-620 colon; 10 µM,98.9% (inactive)
same,growth,SW-620 colon; 100 µM,-35.8% (active)
same,growth,MCF7 breast; 10 µM,67.3% (inactive)
same,growth,MCF7 breast; 100 µM,-7.59% (active)
same,growth,HCT-116 colon; 10 µM,100% (inactive)
same,growth,HCT-116 colon; 100 µM,-26.2% (active)
same,growth,HCC-2998 colon; 10 µM,104% (inactive)
same,growth,HCC-2998 colon; 100 µM,-78.3% (active)
CN=C(N)N/N=C(\C)c1ccc2c(c1)Cc1cc(/C(C)=N/NC(N)=NC)ccc1-2,growth,SR leukemia,-23.3% (active)
same,growth,RPMI-8226 leukemia; 10 µM unless noted,-1.58% (active)
same,growth,OVCAR-8 ovarian; 10 µM unless noted,-53.5% (active)
same,growth,OVCAR-5 ovarian; 10 µM unless noted,-44.4% (active)
same,growth,OVCAR-4 ovarian; 10 µM unless noted,-69.1% (active)
same,growth,SK-OV-3 ovarian; 10 µM unless noted,-80.8% (active)
same,growth,IGROV1 ovarian; 10 µM unless noted,26.5% (inactive)
same,growth,OVCAR-3 ovarian; 10 µM unless noted,-59.6% (active)
same,growth,HS 578T breast; 10 µM unless noted,-8.27% (active)
same,growth,NCI/ADR-RES ovarian; 10 µM unless noted,64.8% (inactive)
same,growth,T-47D breast; 10 µM unless noted,-26% (active)
same,growth,BT-549 breast; 10 µM unless noted,49.6% (inactive)
same,growth,MDA-MB-435 melanoma; 10 µM unless noted,-59.7% (active)
same,growth,SW-620 colon; 10 µM unless noted,-14.8% (active)
same,growth,MCF7 breast; 10 µM,-38.3% (active)
same,growth,HCT-116 colon; 10 µM unless noted,-23.5% (active)
same,growth,HCC-2998 colon; 10 µM unless noted,-78.7% (active)
same,growth,KM12 colon,-20.3% (active)
O=C(O)c1c(Cl)c(Cl)c(Cl)c(Cl)c1-c1c2cc(I)c(=O)c(I)c-2oc2c(I)c(O)c(I)cc12,growth,SR leukemia,97.9% (inactive)
same,growth,RPMI-8226 leukemia; 10 µM,114% (inactive) and 90.6% (inactive) and 31.5% (inactive)
same,growth,RPMI-8226 leukemia; 100 µM,24.3% (inactive)
same,growth,OVCAR-8 ovarian; 10 µM,107% (inactive) and 105% (inactive) and 91.4% (inactive)
same,growth,OVCAR-8 ovarian; 100 µM,-13.2% (active)
same,growth,OVCAR-5 ovarian; 10 µM,107% (inactive) and 98.5% (inactive) and 104% (inactive)
same,growth,OVCAR-5 ovarian; 100 µM,-42.9% (active)
same,growth,OVCAR-4 ovarian; 10 µM,104% (inactive) and 110% (inactive) and 72.9% (inactive)
same,growth,OVCAR-4 ovarian; 100 µM,53.2% (inactive)
same,growth,SK-OV-3 ovarian; 10 µM,101% (inactive) and 92.4% (inactive) and 93.1% (inactive)
same,growth,SK-OV-3 ovarian; 100 µM,-73.9% (active)
same,growth,IGROV1 ovarian; 10 µM,105% (inactive) and 80.5% (inactive) and -7.13% (active)
same,growth,IGROV1 ovarian; 100 µM,5.19% (active)
same,growth,OVCAR-3 ovarian; 10 µM,97.1% (inactive) and 72% (inactive) and 111% (inactive)
same,growth,OVCAR-3 ovarian; 100 µM,-26.1% (active)
same,growth,NCI/ADR-RES ovarian; 10 µM,103% (inactive) and 98% (inactive) and 109% (inactive)
same,growth,NCI/ADR-RES ovarian; 100 µM,10.7% (inactive)
same,growth,T-47D breast; 10 µM,110% (inactive) and 85.9% (inactive) and 95.8% (inactive)
same,growth,T-47D breast; 100 µM,-47.8% (active)
same,growth,BT-549 breast; 10 µM,108% (inactive) and 117% (inactive) and 43.5% (inactive)
same,growth,BT-549 breast; 100 µM,-47.5% (active)
same,growth,MDA-MB-435 melanoma; 10 µM,104% (inactive) and 113% (inactive) and 110% (inactive)
same,growth,MDA-MB-435 melanoma; 100 µM,69% (inactive)
same,growth,SW-620 colon; 10 µM,107% (inactive) and 140% (inactive) and 109% (inactive)
same,growth,SW-620 colon; 100 µM,13.7% (inactive)
same,growth,MCF7 breast; 10 µM,101% (inactive) and 98.9% (inactive) and 81.2% (inactive)
same,growth,MCF7 breast; 100 µM,-38.3% (active)
same,growth,HCT-116 colon; 10 µM,106% (inactive) and 103% (inactive) and 114% (inactive)
same,growth,HCT-116 colon; 100 µM,0.594% (active)
same,growth,HCC-2998 colon; 10 µM,110% (inactive) and 106% (inactive) and 113% (inactive)
same,growth,HCC-2998 colon; 100 µM,-7.72% (active)
CC(=O)C(=Cc1ccc(C=C(C(C)=O)C(C)=O)cc1)C(C)=O,growth,SR leukemia,6.26% (active)
same,growth,RPMI-8226 leukemia; 10 µM unless noted,2.05% (active)
same,growth,OVCAR-8 ovarian; 10 µM unless noted,2.83% (active)
same,growth,OVCAR-5 ovarian; 10 µM unless noted,27.1% (inactive)
same,growth,OVCAR-4 ovarian; 10 µM unless noted,30.4% (inactive)
same,growth,SK-OV-3 ovarian; 10 µM unless noted,93.9% (inactive)
same,growth,IGROV1 ovarian; 10 µM unless noted,48.6% (inactive)
same,growth,OVCAR-3 ovarian; 10 µM unless noted,-16.2% (active)
same,growth,HS 578T breast; 10 µM unless noted,64.7% (inactive)
same,growth,NCI/ADR-RES ovarian; 10 µM unless noted,7.49% (active)
same,growth,T-47D breast; 10 µM unless noted,29.1% (inactive)
same,growth,BT-549 breast; 10 µM unless noted,12.6% (inactive)
same,growth,MDA-MB-435 melanoma; 10 µM unless noted,7.62% (active)
same,growth,SW-620 colon; 10 µM unless noted,-11.2% (active)
same,growth,MCF7 breast; 10 µM,1.33% (active)
same,growth,HCT-116 colon; 10 µM unless noted,-56.3% (active)
same,growth,HCC-2998 colon; 10 µM unless noted,45.2% (inactive)

# From PubChem BioAssay (NCI)
